In PubChem BioAssay (NCI):
About 83,000 compounds went through this panel and 20% of them were active in at least one assay; those are over-represented in the sample as a whole.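 Growth was measured after 48 h exposure to one concentration of compound in 96-well plates. Values under 10 count as active.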 Unmarked numbers belong to inactive results. Calls of active or inactive are those of the source.

Columns and labels:
Assay in all cases: NCI-60 one-dose screen, 48 h (100 = growth as untreated, 0 = no growth, -100 = all killed)
Conditions in all cases: 10 µM unless noted
DU-145 prostate = tested on: DU-145 prostate
K-562 leukemia = tested on: K-562 leukemia
MALME-3M melanoma = tested on: MALME-3M melanoma
MDA-MB-231 breast = tested on: MDA-MB-231 breast
SF-268 CNS = tested on: SF-268 CNS
SF-539 CNS = tested on: SF-539 CNS
M14 melanoma = tested on: M14 melanoma
HCT-15 colon = tested on: HCT-15 colon
HT29 colon = tested on: HT29 colon
SNB-75 CNS = tested on: SNB-75 CNS
SNB-19 CNS = tested on: SNB-19 CNS
U251 CNS = tested on: U251 CNS
SK-MEL-5 melanoma = tested on: SK-MEL-5 melanoma
UACC-62 melanoma = tested on: UACC-62 melanoma
LOX IMVI melanoma = tested on: LOX IMVI melanoma
SK-MEL-28 melanoma = tested on: SK-MEL-28 melanoma
RXF 393 renal = tested on: RXF 393 renal
SF-295 CNS = tested on: SF-295 CNS
UACC-257 melanoma = tested on: UACC-257 melanoma
PC-3 prostate = tested on: PC-3 prostate

SMILES	growth (DU-145 prostate) [%]	growth (K-562 leukemia)	growth (MALME-3M melanoma)	growth (MDA-MB-231 breast) [%]	growth (SF-268 CNS) [%]	growth (SF-539 CNS)	growth (M14 melanoma)	growth (HCT-15 colon) [%]	growth (HT29 colon)	growth (SNB-75 CNS) [%]	growth (SNB-19 CNS) [%]	growth (U251 CNS) [%]	growth (SK-MEL-5 melanoma) [%]	growth (UACC-62 melanoma) [%]	growth (LOX IMVI melanoma)	growth (SK-MEL-28 melanoma)	growth (RXF 393 renal)	growth (SF-295 CNS)	growth (UACC-257 melanoma)	growth (PC-3 prostate) [%]
CCN(c1ccc(C(=O)N2CCN(c3ccccc3)CC2)cc1)S(C)(=O)=O	108	96.4%	94.2%	119	98.7	103%	104%	104	97.7%	64.1	100	105	99.6	105	100%	108%	–	–	–	–
COc1cc(NC(=O)COc2ccccc2)c(C(N)=O)cc1OC	23.6	7.84% (active)	–	51.2	53.4	-23.9% (active)	16.8%	30.1	1.53% (active)	17.9	56	17.8	–	51.9	59.1%	70.1%	6.01% (active)	7.73% (active)	51.3%	30.7
CC1=CN2C(=NC3=C(CCCC/C3=C\c3ccccc3)C2c2ccccc2)S1 (configuration not stated)	108	98.2%	89%	103	96.9	92.3%	107%	94.8	91.7%	82.5	–	96.5	–	83.8	97.5%	107%	–	79.1%	–	–
CCSc1nnc2c3cc(Br)ccc3n(C)c2n1	119	118%	–	93.3	107	106%	98.4%	96.7	104%	92.6	109	101	–	103	96%	123%	116%	93.7%	105%	81
NC(=O)c1cc(I)ccc1NC(=O)COc1ccc(Cl)cc1Cl	111	31.5%	–	107	97.5	97%	81.5%	62.8	85.1%	113	98.7	89.5	–	83.1	93.3%	99.3%	99.3%	90.2%	89.6%	–
O=c1[nH]c(=S)[nH]c(=O)n1Cc1cccc2ccccc12	116	90.1%	97.3%	106	107	103%	104%	98.3	110%	81.8	–	93.1	–	89.7	94.3%	103%	–	77.4%	–	92.8
COc1ccc(Nc2nc(NCCNc3ccnc4cc(Cl)ccc34)nc(N3CCOCC3)n2)cc1	67.7	6.77% (active)	-80.2% (active)	25.2	58.3	38.1%	19.9%	15.1	4.28% (active)	38.4	78	48.2	48.7	74.2	40.2%	-80.7% (active)	–	–	–	43.8
Cn1c2ccccc2c2nn(C(=O)c3ccccc3)c(=O)nc21	118	112%	–	120	111	106%	104%	101	105%	105	99	112	–	105	99.3%	–	101%	98.2%	118%	92.4
Clc1nc(-c2ccccn2)nc2sc3c(c12)CCCCCC3	22.6	79.8%	94.2%	117	94.6	97.3%	86.8%	84.2	–	85	–	97.2	–	96	67.8%	89.3%	–	–	–	92.2
O=c1nc(NO)[nH]c(=O)n1Cc1ccc(F)cc1	114	98.1%	103%	122	104	102%	107%	107	105%	86.1	–	98.6	–	108	101%	102%	–	–	–	94.1
CCC12CCC3c4ccc(O)cc4CCC3C1CC(O)C2O (configuration not stated)	103	23.7%	70.1%	–	103	80.6%	55%	57.4	96.9%	65.8	90.1	56.5	63.4	67.6	81%	67.2%	98.6%	58.1%	67.4%	85.5
Cc1ccc(N(CSc2ccc(Cl)cc2)CSc2ccc(Cl)cc2)cc1	44.8	–	69.1%	18.4	25	16.1%	57.8%	67.2	74.7%	106	78.6	47.8	65.5	60	-10.1% (active)	102%	91.4%	11.3%	88.9%	10.8
O=[N+]([O-])c1ccc(O)c2ncccc12	75.8	–	52.2%	46	50.2	42.2%	47.3%	31.5	–	84.1	37.9	34.2	56.4	29.1	46.8%	81.7%	92.4%	24.5%	73.6%	–
NC(=O)c1cc(I)ccc1NC(=O)COc1ccccc1	25	8.23% (active)	–	27.6	46.4	-33.6% (active)	0.806% (active)	–	7.08% (active)	30.8	43.1	13.5	–	46	52.1%	57.7%	8.03% (active)	12.6%	61.4%	–
N#CCCN1CCN(CCC#N)C1=S	110	109%	–	99.6	99.4	101%	96.6%	–	98.6%	95.6	98.5	101	110	91.4	104%	122%	124%	93.3%	99.8%	99.6
Oc1ccccc1/C=N/Nc1nc2ccccc2s1	48	41%	–	37.7	32.3	44.6%	56.6%	–	–	45.6	51.4	45.3	48.8	–	37.2%	83.3%	86.3%	27.9%	58.7%	34.6
CC(C)N1CCN(c2ccc(OC[C@H]3CO[C@](Cn4cncn4)(c4ccc(Cl)cc4Cl)O3)cc2)CC1	111	–	86.1%	65.8	102	79.4%	52.8%	62.3	21.5%	89.7	97.7	73.8	47.9	71.6	86.5%	63.2%	74.7%	89%	-28.4% (active)	73.9
